Reference: PubChem BioAssay AID1159580 (chemical genetic matrix, 2015)
The campaign covered roughly 5,500 compounds. About 2,000 (36%) were called active. Inconclusive results (about 18%) are left out. Rule as the data show it: active = normalized growth mostly below about 0.91 (no sharp cut-off); inconclusive = no clear call, values can overlap the other calls; inactive = mostly above about 0.92. This is one part of the list.

Assay: chemical genetic growth profiling, strain panel (AID 1159580);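 also: tested at 20 µM; growth read once vehicle control cultures reached saturation at 30 °C; 1 = growth at the plate median or of vehicle wells; lower values mean less growth of the strain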
Settings: S. cerevisiae deletion strains, growth OD

Measured: normalized growth

O=C(O)CF
inactive: locus YAL013W, strain DEP1, hits give low values 0.998 | locus YAL021C, strain ccr4, hits give low values 1.01 | locus YAL026C, strain drs2, hits give low values 1.02 | locus YAL030W, strain snc1, hits give low values 1.02 | locus YBL061C, strain skt5, hits give low values 1.02 | locus YBR009C, strain hhf1, hits give low values 1.06 | locus YBR021W, strain FUR4, hits give low values 0.97 | locus YBR023C, strain chs3, hits give low values 1.03 | locus YBR171W, strain sec66, hits give low values 1.03 | locus YBR229C, strain ROT2, hits give low values 0.987 | locus YBR231C, strain swc5, hits give low values 1.01 | locus YBR279W, strain paf1, hits give low values 1.03 | locus YCL011C, strain gbp2, hits give low values 1.03 | locus YCL016C, strain dcc1, hits give low values 1.04 | locus YCL029C, strain bik1, hits give low values 0.975 | locus YCL061C, strain MRC1, hits give low values 1.02 | locus YCL069W, strain vba3, hits give low values 1.02 | locus YCR088W, strain abp1, hits give low values 1.02 | locus YDL005C, strain med2, hits give low values 1.02 | locus YDL035C, strain GPR1, hits give low values 1 | locus YDL040C, strain nat1, hits give low values 1.02 | locus YDL074C, strain BRE1, hits give low values 1.03 | locus YDL101C, strain DUN1, hits give low values 0.995 | locus YDL134C, strain PPH21, hits give low values 0.994 | locus YDL185W, strain tfp1, hits give low values 0.967 | locus YDL192W, strain arf1, hits give low values 0.98 | locus YDR001C, strain nth1, hits give low values 1.02 | locus YDR069C, strain doa4, hits give low values 1 | locus YDR101C, strain arx1, hits give low values 0.969 | locus YDR137W, strain rgp1, hits give low values 1.03 | locus YDR150W, strain NUM1, hits give low values 0.995 | locus YDR159W, strain sac3, hits give low values 0.997 | locus YDR162C, strain NBP2, hits give low values 1.03 | locus YDR195W, strain ref2 1 | locus YDR297W, strain sur2, hits give low values 1.03 | locus YDR318W, strain mcm21, hits give low values 0.965 | locus YDR334W, strain swr1, hits give low values 1.03 | locus YDR335W, strain msn5, hits give low values 1.03 | locus YDR388W, hits give low values 0.989 | locus YDR392W, strain spt3, hits give low values 0.981 | locus YDR502C, strain sam2, hits give low values 0.994 | locus YEL003W, strain gim4, hits give low values 1.03 | locus YEL037C, strain rad23, hits give low values 1.03 | locus YEL061C, strain CIN8 (second series), hits give low values 1.03 | locus YEL061C, strain CIN8, hits give low values 0.998 | locus YER015W, strain faa2, hits give low values 1.02 | locus YER016W, strain bim1, hits give low values 1.01 | locus YER110C, hits give low values 0.974 | locus YER111C, strain swi4, hits give low values 1.03 | locus YER155C, strain BEM2 (second series), hits give low values 1.01 | locus YER155C, strain BEM2, hits give low values 0.999 | locus YER167W, strain BCK2, hits give low values 0.985 | locus YFR010W, strain ubp6, hits give low values 1.03 | locus YGL078C, strain dbp3, hits give low values 0.99 | locus YGL086W, strain mad1, hits give low values 0.973 | locus YGL167C, strain pmr1, hits give low values 1.03 | locus YGL173C, strain kem1, hits give low values 1.03 | locus YGL227W, strain vid30, hits give low values 1.02 | locus YGL240W, strain doc1, hits give low values 1 | locus YGL248W, strain PDE1, hits give low values 0.992 | locus YGL253W, strain hxk2, hits give low values 1.01 | locus YGR078C, strain PAC10, hits give low values 1.03 | locus YGR135W, strain pre9, hits give low values 1.01 | locus YGR229C, strain SMI1, hits give low values 1.02 | locus YGR252W, strain gcn5, hits give low values 0.811 | locus YHR013C, strain ard1, hits give low values 1.07 | locus YHR027C, strain rpn1, hits give low values 1.02 | locus YHR030C, strain SLT2, hits give low values 0.988 | locus YHR079C, strain IRE1 (second series), hits give low values 0.979 | locus YHR094C, strain hxt1, hits give low values 0.995 | locus YHR129C, strain ARP1, hits give low values 0.998 | locus YHR142W, strain chs7, hits give low values 1.03 | locus YHR200W, strain rpn10, hits give low values 0.966 | locus YIL066C, strain RNR3, hits give low values 0.988 | locus YIL073C, strain SPO22, hits give low values 0.916 | locus YIL125W, strain kgd1, hits give low values 0.986 | locus YIR030C, strain dcg1, hits give low values 0.991 | locus YJL092W, strain hpr5, hits give low values 1.02 | locus YJL095W, strain BCK1 (second series), hits give low values 1.04 | locus YJL095W, strain BCK1, hits give low values 1.03 | locus YJL115W, strain asf1, hits give low values 1.02 | locus YJL129C, strain trk1, hits give low values 1.05 | locus YJL134W, strain LCB3, hits give low values 0.986 | locus YJL154C, strain vps35, hits give low values 1.02 | locus YJL164C, strain tpk1, hits give low values 1.04 | locus YJL166W, strain qcr8, hits give low values 1 | locus YJL168C, strain set2, hits give low values 0.986 | locus YJL187C, strain SWE1 (second series), hits give low values 1.01 | locus YJL187C, strain SWE1, hits give low values 1.02
